This is a sample that favours compounds with a hit; in the whole collection about 3% have one here.
KCNH2 3.1 block – blocks the human KCNH2 3.1 channel isoform; U2OS KCNH2 3.1, thallium flux FluxOr; active compounds read low; activity change, % (tested at about 1.8 µM); 340,000 compounds, 0.95% hits; AID 720553;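 active means maximum activity change below -70%; inconclusive means maximum activity change from -70% to -50%; inactive means maximum activity change above -50%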;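 further: thallium influx rate constant from kinetic fluorescence after stimulation buffer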
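FluxOr-based Tl+ influx in U2OS cells transduced with KCNH2 3.1 virus; rate constants normalized to DMSO controls.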
ALOX12 inh – blocks human arachidonate 12S-lipoxygenase. Potency, µM (doses to about 108 µM), hits mostly inhibitors. AID 1671190. P18054. 580,000 compounds, 1.1% hits. purified 12hLO, xylenol orange hydroperoxide absorbance; active means well fitted inhibition curve with a large enough effect; inconclusive means small, poorly fitted or top-dose-only effect, or another doubt; inactive means no such curve, though single readings can be large or run the other way
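Hydroperoxide product was detected by ferrous iron/xylenol orange as the 573 to 405 nm absorbance ratio. Arachidonic acid at 40 uM (final) was turned over for 30 min at room temperature by 150 nM human 12hLO, pH 7.0 Hepes buffer, after 15 min compound preincubation.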
LDHA block – LDHA (human) enzyme inhibition. P00338. purified LDHA, NADH/diaphorase-resazurin fluorescence; active compounds read low. 480,000 compounds, 0.15% hits. activity change, % (values are at about 110 or 230 µM); in the data active means activity change below about -30%; inconclusive means mostly about -25% to -30%
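Human LDH5 at 2 nM final in Tris HCl pH 7.4 with 0.06 mM NADH and 0.2 mM pyruvate, reacted 5 minutes at room temperature. Remaining NADH coupled via diaphorase/resazurin; resorufin fluorescence read at 0 and 20 minutes, normalized to enzyme-free and DMSO wells.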
hERG WT inh – inhibitors of human wildtype KCNH2 potassium channel; Q12809; U2OS, BacMam KCNH2, thallium flux FluxOr; active compounds read low; activity change, % at 1.84 µM; 340,000 compounds, 0.37% hits; AID 720551;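 active means maximum activity change below -70%; inconclusive means maximum activity change between -70% and -50%; inactive means maximum activity change above -50%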
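U2OS cells were transduced with wild-type KCNH2 virus (2.03 x 10^8 / mL) for 4 h at room temperature, then cultured overnight at 37 C. Thallium flux was read with FluxOr dye. Rate constants were normalized to DMSO controls.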
Chronic BCR inh – blocks chronic active B-cell receptor signaling | AID 493014 | ABC-DLBCL IkBa-CBG/CBR reporter, luminescence ratio, 4 h | 340,000 compounds, 0.05% hits | Potency, µM (series often up to 46.1 µM), usual class: inhibitors; active means well fitted inhibition curve with a large enough effect in the signal ratio, with a control signal flat, not every such curve was filed as active; inconclusive means small, poorly fitted or top-dose-only effect, or effect the other way, or a change in a side signal; the % refers to the signal ratio
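Concentration-response series (up to 46 uM) were applied to TMD8 dual-reporter cells for 4 h at 37C with doxycycline. Green/red ratio, after filter-overlap correction, defined %Activity; red signal alone was normalised to basal cells and zero luminescence.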
ClpP mod – qHTS Assay for Activators of ClpP. ATP-dependent Clp protease proteolytic subunit (Bacillus subtilis (strain 168)), P80244. Potency, µM (series often up to 57.5 µM). 340,000 compounds, 1.9% hits. purified B. subtilis ClpP, FRET peptide cleavage, 20 min. AID 651965, 2013; active means well fitted falling curve with a large enough effect; inconclusive means small, poorly fitted or top-dose-only effect; inactive means no such curve, though single readings can be large or run the other way; further: the source files actives as falling curves though it sought activators and does not explain the sign; nearly all actives have a fitted effect of over 65% in size
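Buffer: 100 mM Tris/HCl pH8, 100 mM KCl, 0.05% low protease BSA, 2.5% glycerol, 0.01% Tween-20. ClpP 10 microg/mL final; 20 min RT; delta FRET normalized to ADEP and DMSO controls.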
A number is an active result; i = inactive; ? = inconclusive; nt = no result shown; [ ] = dose if it differs, or a comment.

SMILES	KCNH2 3.1 block	ALOX12 inh	LDHA block	hERG WT inh	Chronic BCR inh	ClpP mod
CCCc1nnc2c(=O)n(CC(=O)Nc3ccccc3C(=O)OCC)c3ccccc3n12	nt	?	i	nt	nt	nt
OCCN1CCN(c2nc(-c3ccccc3)c3cc(Cl)ccc3n2)CC1	-99	i	i	i	i	i
CCC(=O)Nc1ccc(-c2nn3c(C)nnc3s2)cc1C	-115	i	i	i	?	i
C/C(=N/n1c(C)csc1=NC(C)C)c1ccccc1	nt	?	i	nt	nt	nt
Cc1cccc(NC(=S)N(Cc2ccc(Br)cc2)Cc2ccc(C(=O)O)cc2)c1	i	i	i	nt	i	i
CCCc1c(C)c2ccc(OCC(C)=O)cc2oc1=O	i	i	i	i	i	3.2µM
CN(C)S(=O)(=O)c1ccc(C(=O)NC(=O)CSc2ccccc2)cc1	i	i	i	i	i	i
O=c1oc2ccc3ccccc3c2c2c1SC(C(F)(F)F)C2 (stereo not given)	i	nt	i	i	?	35µM
CC1(C)CC(O)CC(C)(C)N1CC(O)COCc1ccccc1 (stereo not given)	-81	i	i	i	i	i
O=Cc1cc2ccccc2nc1Sc1ccc(Cl)cc1	nt	i	i	nt	nt	nt
Nc1cc2nn(-c3ccccc3)nc2cc1Cl	i	5.6µM	i	i	?	i
C=CCn1c(SCC(=O)c2ccc(O)c(O)c2)nnc1-c1cccc(Cl)c1	i	?	i	i	i	i
Cc1ccc(OCC(=O)Nc2ccc(S(=O)(=O)N(C)C3CCN(C)CC3)cc2)c(C)c1	i	35.5µM	i	i	i	i
Cn1c(=O)c2c(ncn2CCNc2cccc(Cl)c2)n(C)c1=O	nt	i	i	nt	nt	nt
Cc1ccccc1NC(=O)CCN1CCN(C/C=C/c2ccccc2)CC1	-85	i	i	i	i	i
COc1ccc(C(=O)N2CCN(CCNC(=O)C(=O)Nc3ccc(Br)cc3)CC2)cc1	-104.5	i	i	i	i	i
C=C(Cl)COc1ccc2c(CCCC)cc(=O)oc2c1	i	i	i	i	i	28.2µM
O=C(OCC(=O)c1c[nH]c2ccccc12)c1ccccc1C(=O)c1ccc(Cl)c([N+](=O)[O-])c1	nt	?	i	nt	nt	nt
Cc1cc(C)c2cc(C#N)c(NCCOC(=O)c3ccccc3C)nc2c1	i	i	i	i	i	28µM
COc1ccc(S(=O)(=O)Nc2nc3ccccc3nc2NCCC(C)C)cc1	nt	i	i	nt	nt	nt
COC(=O)c1ccccc1NC(=O)CC(=O)Nc1ccccc1C(=O)OC	i	i	i	i	?	?
c1ccc(-n2c(-c3ccncc3)nnc2-c2ccco2)cc1	i	i	i	i	i	?
CC(=O)c1ccc(NC(=O)Cn2nc(-n3nc(C)cc3C)ccc2=O)cc1	nt	i	i	nt	nt	nt
Cc1ccc2cc(CN(Cc3ccccc3)C(=O)c3ccco3)c(=O)[nH]c2c1	nt	?	i	nt	nt	nt
COc1ccc(Cl)cc1NC(=O)CCn1cnc2c1c(=O)n(C)c(=O)n2C	nt	i	i	nt	nt	nt
SMILES	KCNH2 3.1 block	ALOX12 inh	LDHA block	hERG WT inh	Chronic BCR inh	ClpP mod
O=C1OCC2=C1C(c1ccc3c(c1)OCO3)CC(=O)N2c1ccc(C(F)(F)F)cc1 (stereo not given)	nt	i	i	nt	nt	nt
COc1cc2c(C#N)c(N3CCN(c4ccccc4OC)CC3)nc(N)c2c(N)n1	i	i	i	i	?	32µM
CCOC(=O)c1cc(C#N)c(SC)nc1C	i	i	i	i	i	i
CCC(=O)N1CCC(C(=O)O)CC1	nt	i	i	nt	nt	nt
Cc1ccc2c(CN3CCN(S(=O)(=O)/C=C/c4ccccc4)CC3)cc(=O)oc2c1	-88.5	i	i	i	i	i
COc1ccc(C(=O)N2CCN(CCc3ccccn3)CC2)cc1	-99.0	?	i	i	i	i
CC1CCN(S(=O)(=O)c2cccc(-c3cn4cc(Cl)ccc4n3)c2)CC1	i	i	i	i	?	35.5µM
CN1CCN(CC(=O)Nc2ccc(Oc3ccccc3)cc2)CC1	i	i	i	i	i	i
O=C1C2C3C=CC(C4CC34)C2C(=O)N1/N=C/c1ccc(-c2cccc([N+](=O)[O-])c2)o1 (stereo not given)	i	i	i	i	i	32µM
O=C(CCc1ccccc1)Nc1ccc2c(c1)OCCO2	i	i	i	i	?	28µM
Cc1cccc(-n2cc[nH]c2=S)c1C	i	50µM	i	i	i	i
O=C(NCCCn1ccnc1)c1cc(-c2ccncc2)nc2ccccc12	?	i	i	i	i	nt
CCc1ccc(C2c3c(-c4ccccc4)n[nH]c3C(=O)N2c2ccc(C(=O)O)cc2)cc1 (stereo not given)	nt	40µM	i	nt	nt	i
O=C(Nc1cccc(S(=O)(=O)N2CCCCC2)c1)C1CCC1	-92	i	i	i	i	i
CCOC(=O)C1CCN(C(=O)c2cccs2)CC1	i	i	i	i	?	i
C#CCOC(=O)C[N+](C)(C)C/C=C(/C)Cl	nt	?	i	nt	nt	nt
c1ccc(-c2nnc(-c3ccco3)n2-c2ccccc2)cc1	i	i	i	i	i	22µM
O=c1cc(O)nc(-c2ccc(Cl)cc2)s1	i	45µM	i	i	i	nt
Cc1nc2sc(C#N)c(N)c2c2c1CCCC2	i	i	i	i	i	i
CC(=O)c1ccc(OC(=O)C2c3ccccc3Oc3ccccc32)cc1	?	?	i	i	i	i
COc1ccc(C(CNC(=O)CN2CCN(C)CC2)c2c[nH]c3ccccc23)cc1 (stereo not given)	nt	i	i	nt	nt	nt
CC(C)(C)OC(=O)N/N=C/c1c(Cl)cccc1Cl	nt	i	i	nt	nt	nt
CC(C)(C)c1ccc(-c2cc3ccccn3c2)cc1	nt	22µM	i	nt	nt	nt
CCC(C)N(C(=O)CCC(=O)Nc1cc(C)on1)C(C(=O)NC(C)(C)C)c1ccccc1Cl (stereo not given)	i	i	i	i	i	i
COc1ccc(-c2cc(C(F)(F)F)nc(SCCC(=O)Nc3cc(C)on3)n2)cc1	i	i	i	i	nt	35µM
Cc1ccccc1OCC1CN(CC(C)C)C(=O)c2c(ccnc2-c2ccc(OCC(=O)O)cc2)O1 (stereo not given)	nt	i	nt	nt	nt	nt
CCc1nnc(NC(=O)c2cc(-c3ccco3)nc3ccccc23)s1	i	?	i	i	i	nt
Cc1ccc(S(=O)(=O)CNC(=S)c2cccc(C)c2)cc1	i	?	i	i	18µM	i
COc1ccc(C(C#N)=C2C=CC(=NO)C(C)=C2Cl)cc1	i	20µM	i	i	nt	i
O=C(CSc1nnnn1-c1cccnc1)Nc1ccccc1F	i	i	i	i	?	28µM
